# Assay results from PubChem BioAssay (EPA / NIEHS).
# Active and inactive are the calls of the source. The calls were made as follows: active = hit-call score of the fitted dose curve at least 0.9, where 1 is the maximum; inactive = score below 0.9.
# Tests used:
# [1] = ATG_E_Box_CIS: Attagene CIS-FACTORIAL HepG2 Assay for human Enhancer Box (E-box) (AID 2282936); conditions: HepG2 E-box cis-reporter transcription, actives raise or lower the signal
# Summary of the method: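 Endogenous transcription factor activity was sensed in human HepG2 liver cells through transfected cis-promoter reporter units. After 24 h of dosing, total RNA was reverse-transcribed and reporter cDNA resolved by capillary electrophoresis.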
# [2] = ATG_M_61_CIS: Attagene CIS-FACTORIAL HepG2 Assay for M61 Transcription Factor (Internal Marker) (AID 2282937); conditions: HepG2 Attagene CIS-FACTORIAL M61 internal marker reporter; actives raise or lower the signal
# Summary of the method: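 Using transiently transfected HepG2 liver cells, reporter transcript levels were assessed 24 h post-dosing by RT-PCR and capillary electrophoresis. Changes in either direction were fitted relative to DMSO controls.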
# [3] = ATG_EGR_CIS: Attagene CIS-FACTORIAL HepG2 Assay for human Early Growth Response 1 (EGR1) (AID 2282938); conditions: HepG2 Attagene CIS-FACTORIAL EGR reporter mRNA; actives raise or lower the signal
# Summary of the method: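 Fluorescent capillary-electrophoresis signal of reporter cDNA fragments serves as read-out. HepG2 cells bear transiently transfected cis-promoter reporter units and are exposed 24 h; gain- or loss-of-signal is fitted against DMSO.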
# [4] = ATG_M_19_CIS: Attagene CIS-FACTORIAL HepG2 Assay for M19 Transcription Factor (Internal Marker) (AID 2282939); conditions: HepG2 Attagene CIS-FACTORIAL M19 internal marker reporter; actives raise or lower the signal
# Summary of the method: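 HepG2 cells transiently transfected with cis-regulated multiple reporter transcription units were dosed for 24 h; reporter mRNA was quantified by RT-PCR, 6-FAM primer-extension labelling, HpaI digestion and capillary electrophoresis, with bidirectional fitting against DMSO baseline.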
# [5] = ATG_Ets_CIS: Attagene CIS-FACTORIAL HepG2 Assay for human Erythroblast Transformation Specific (ETS) (AID 2282941); conditions: HepG2 ETS cis-reporter transcription, actives raise or lower the signal
# Summary of the method: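 Bidirectional fit versus DMSO of reporter mRNA signal, detected by RT-PCR and capillary electrophoresis in HepG2 cells transiently transfected with cis-element reporters and dosed 24 h.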
# [6] = target: Hepatocyte nuclear factor 3-beta (Homo sapiens) (UniProt Q9Y261); assay: ATG_FoxA2_CIS: Attagene CIS-FACTORIAL HepG2 Assay for human Forkhead box A2 (FOXA2) (AID 2282942); conditions: HepG2 cis-reporter transcription factor activity, 24 h; actives raise or lower the signal
# Summary of the method: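 Fluorescence signal of reporter cDNA fragments, separated by capillary electrophoresis, reflects endogenous transcription factor activity in transfected HepG2 after 24 h. Both increases and decreases fitted against DMSO.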
# [7] = ATG_FoxO_CIS: Attagene CIS-FACTORIAL HepG2 Assay for human Forkhead box O (FoxO) (AID 2282943); conditions: HepG2 Attagene cis-reporter, FoxO element, mRNA; actives raise or lower the signal
# Summary of the method: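 Values reflect reporter mRNA induction or loss in HepG2 cells 24 h post-dosing, fitted bidirectionally with DMSO as negative control and baseline. Detection used RT-PCR and fluorescence capillary electrophoresis.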
# [8] = ATG_GATA_CIS: Attagene CIS-FACTORIAL HepG2 Assay for human GATA Binding Protein (AID 2282944); conditions: HepG2 GATA cis-element reporter, Attagene multiplex mRNA; actives raise or lower the signal
# Summary of the method: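 HepG2 cells transiently transfected with multiplexed cis-element reporter units reflecting endogenous transcription factor activity; reporter mRNA measured after 24 h dosing by RT-PCR, 6-FAM labeling, HpaI digestion and capillary electrophoresis. Bidirectional fitting versus DMSO baseline.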
# [9] = ATG_GLI_CIS: Attagene CIS-FACTORIAL HepG2 Assay for human Zinc Finger Protein GLI1 (AID 2282945); conditions: HepG2, Attagene cis-factorial reporter mRNA, GLI element; actives raise or lower the signal
# Summary of the method: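 HepG2 cells transiently transfected with cis-promoter multiplexed reporter units report endogenous transcription factor activity. After 24 h chemical exposure, reporter mRNA was quantified by RT-PCR, 6-FAM labelling, HpaI digestion and capillary electrophoresis, with bidirectional fitting against DMSO.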
# [10] = target: Bile acid receptor (Homo sapiens) (UniProt Q96RI1); assay: ATG_IR1_CIS: Attagene CIS-FACTORIAL HepG2 Assay for human Nuclear Receptor Subfamily 1 Group H Member 4 (NR1H4), IR1 submotif (AID 2282946); conditions: IR1 reporter transcription, actives raise or lower the signal
# Summary of the method: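 Readout: reporter transcript levels by RT-PCR with fluorescent capillary electrophoresis, from HepG2 cells transiently transfected with multiplexed cis-regulated reporters and dosed 24 h. Gain- or loss-of-signal fitted versus DMSO negative control.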
# [11] = ATG_GRE_CIS: Attagene CIS-FACTORIAL HepG2 Assay for human Glucocorticoid Response Elements (GRE) (AID 2282947); conditions: HepG2 GRE cis-reporter, Attagene multiplex mRNA; actives raise or lower the signal
# Summary of the method: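 Cells (HepG2) bearing transfected cis-promoter reporter transcription units were treated with chemical for 24 hours. Reporter mRNA was measured via RT-PCR with capillary electrophoresis, and activity was fitted in both directions relative to DMSO.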
# [12] = ATG_ISRE_CIS: Attagene CIS-FACTORIAL HepG2 Assay for human Interferon Regulatory Factor 1 (IRF1) binding to an Interferon-Stimulated Response Element (ISRE) (AID 2282948); conditions: HepG2 ISRE cis-reporter (Attagene), mRNA transcription readout; actives raise or lower the signal
# Summary of the method: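 Uses HepG2 liver cells transfected with cis-regulated reporters and measures mRNA 24 h post-dosing through RT-PCR, primer-extension labelling and capillary electrophoresis, with DMSO as negative control.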
# [13] = ATG_M_32_CIS: Attagene CIS-FACTORIAL HepG2 Assay for M32 Transcription Factor (Internal Marker) (AID 2282949); conditions: HepG2 Attagene cis-factorial M32 reporter, mRNA; actives raise or lower the signal;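 also: background control marker of the multiplexed CIS panel rather than a real target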
# Summary of the method: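 HepG2 transfectants (cis-regulated reporter transcription units) dosed 24 h. Reporter mRNA by RT-PCR plus CE, analysed as gain or loss relative to DMSO.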
# [14] = ATG_M_06_CIS: Attagene CIS-FACTORIAL HepG2 Assay for M06 Transcription Factor (Internal Marker) (AID 2282950); conditions: HepG2 Attagene CIS-FACTORIAL M06 internal marker reporter; actives raise or lower the signal
# Summary of the method: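 HepG2 cells transiently transfected with cis-regulated multiple reporter transcription units were exposed to chemical for 24 h; reporter mRNA was quantified by RT-PCR, 6-FAM primer labelling, HpaI digestion and capillary electrophoresis, fitted bidirectionally against DMSO.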
# [15] = target: Hypoxia-inducible factor 1-alpha (Homo sapiens) (UniProt Q16665); assay: ATG_HIF1a_CIS: Attagene CIS-FACTORIAL HepG2 Assay for human Hypoxia Inducible Factor 1 (HIF1A) (AID 2282951); conditions: HepG2 Attagene cis-factorial HIF1a reporter transcription; actives raise or lower the signal
# Summary of the method: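 Endogenous-TF cis reporter readout, human HepG2 cells, 24 h incubation; mRNA detected via RT-PCR and capillary electrophoresis fluorescence; DMSO-normalised bidirectional fitting.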
# [16] = target: Hepatocyte nuclear factor 6 (Homo sapiens) (UniProt Q9UBC0); assay: ATG_HNF6_CIS: Attagene CIS-FACTORIAL HepG2 Assay for human Hepatocyte Nuclear Factor 6 (HNF6) (AID 2282952); conditions: HepG2 Attagene cis-factorial HNF6 reporter transcription; actives raise or lower the signal
# Summary of the method: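 Using cis-element reporters in HepG2 liver cells, the assay tracks endogenous factor-driven transcription 24 h post-dosing. Signal comes from 6-FAM-labelled, HpaI-digested RT-PCR fragments, with gain or loss scored against DMSO.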
# [17] = target: Heat shock factor protein 1 (Homo sapiens) (UniProt Q00613); assay: ATG_HSE_CIS: Attagene CIS-FACTORIAL HepG2 Assay for human Heat Shock Transcription Factor 1 (HSE) (AID 2282953); conditions: HepG2 HSE cis-reporter, Attagene RNA transcription; actives raise or lower the signal
# Summary of the method: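 HepG2 cells transiently transfected with multiple reporter transcription units under cis-regulatory promoter control, measuring endogenous transcription factor activity. After 24 h chemical exposure, reporter mRNA quantified by RT-PCR, fluorescent labelling, HpaI digestion and capillary electrophoresis; bidirectional fit versus DMSO.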
# [18] = ATG_MRE_CIS: Attagene CIS-FACTORIAL HepG2 Assay for human Metal Responsive Element (MRE) (AID 2282954); conditions: HepG2 MRE cis-reporter transcription, Attagene multiplex; actives raise or lower the signal
# Summary of the method: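 Cells were transfected with cis-promoter reporter transcription units, then dosed for 24 h. RNA was reverse-transcribed, amplified, fluorescently labelled and resolved by capillary electrophoresis, and activity was fitted in both directions relative to DMSO.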
# [19] = ATG_PBREM_CIS: Attagene CIS-FACTORIAL HepG2 Assay for human Phenobarbital-responsive Enhancer Module (PBREM) (AID 2282955); conditions: HepG2 PBREM cis-reporter, Attagene multiplexed transcription; actives raise or lower the signal
# Summary of the method: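 Readout: reporter mRNA, fluorescent RT-PCR fragments separated by capillary electrophoresis. System: HepG2 transiently transfected with cis-regulated reporter units. Exposure: 24 h. Analysis: bidirectional, DMSO baseline.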
# Bile acid receptor (Homo sapiens), sequence (Q96RI1 whole entry, looked up): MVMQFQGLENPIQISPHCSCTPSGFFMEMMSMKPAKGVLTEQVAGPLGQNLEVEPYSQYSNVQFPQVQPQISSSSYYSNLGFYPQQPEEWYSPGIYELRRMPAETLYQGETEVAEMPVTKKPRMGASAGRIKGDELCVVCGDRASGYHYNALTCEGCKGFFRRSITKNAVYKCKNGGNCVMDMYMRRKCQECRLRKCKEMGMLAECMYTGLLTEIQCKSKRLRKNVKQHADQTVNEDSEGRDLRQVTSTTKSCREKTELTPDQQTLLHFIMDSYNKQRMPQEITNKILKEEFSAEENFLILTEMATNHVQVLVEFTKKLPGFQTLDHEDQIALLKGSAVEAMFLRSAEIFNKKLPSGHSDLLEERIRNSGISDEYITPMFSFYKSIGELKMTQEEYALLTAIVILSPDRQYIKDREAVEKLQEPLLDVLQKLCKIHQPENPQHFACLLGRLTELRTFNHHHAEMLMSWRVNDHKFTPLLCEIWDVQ
# Heat shock factor protein 1 (Homo sapiens), sequence (Q00613 whole entry, looked up): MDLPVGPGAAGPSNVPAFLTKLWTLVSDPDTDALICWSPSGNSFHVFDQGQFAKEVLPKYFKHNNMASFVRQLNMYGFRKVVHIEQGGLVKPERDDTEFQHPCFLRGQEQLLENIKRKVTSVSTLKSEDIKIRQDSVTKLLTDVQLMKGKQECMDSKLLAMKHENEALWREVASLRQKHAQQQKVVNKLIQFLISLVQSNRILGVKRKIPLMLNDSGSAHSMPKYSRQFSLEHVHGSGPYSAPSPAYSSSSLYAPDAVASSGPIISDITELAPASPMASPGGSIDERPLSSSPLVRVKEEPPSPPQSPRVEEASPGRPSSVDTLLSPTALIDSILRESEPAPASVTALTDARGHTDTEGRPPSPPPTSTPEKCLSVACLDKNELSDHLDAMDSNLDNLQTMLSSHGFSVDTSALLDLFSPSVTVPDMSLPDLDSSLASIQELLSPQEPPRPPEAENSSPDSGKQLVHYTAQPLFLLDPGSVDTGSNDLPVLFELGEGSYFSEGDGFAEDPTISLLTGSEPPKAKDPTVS
# Hepatocyte nuclear factor 3-beta (Homo sapiens), sequence (Q9Y261 whole entry, looked up, the tested form may be a part): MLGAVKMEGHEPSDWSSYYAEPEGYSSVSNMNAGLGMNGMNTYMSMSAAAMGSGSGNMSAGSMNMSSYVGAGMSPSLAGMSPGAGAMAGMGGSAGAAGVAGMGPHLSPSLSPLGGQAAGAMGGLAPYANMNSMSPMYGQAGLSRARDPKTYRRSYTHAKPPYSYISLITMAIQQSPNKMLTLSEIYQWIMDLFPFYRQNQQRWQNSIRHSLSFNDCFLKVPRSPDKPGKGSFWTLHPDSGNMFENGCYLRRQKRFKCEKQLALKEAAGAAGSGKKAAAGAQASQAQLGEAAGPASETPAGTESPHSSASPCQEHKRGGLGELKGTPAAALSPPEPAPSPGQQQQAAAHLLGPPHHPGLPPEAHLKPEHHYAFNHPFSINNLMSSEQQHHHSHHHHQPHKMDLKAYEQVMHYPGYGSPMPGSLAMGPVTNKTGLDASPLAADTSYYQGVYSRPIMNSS
# Hypoxia-inducible factor 1-alpha (Homo sapiens), sequence (Q16665 whole entry, looked up): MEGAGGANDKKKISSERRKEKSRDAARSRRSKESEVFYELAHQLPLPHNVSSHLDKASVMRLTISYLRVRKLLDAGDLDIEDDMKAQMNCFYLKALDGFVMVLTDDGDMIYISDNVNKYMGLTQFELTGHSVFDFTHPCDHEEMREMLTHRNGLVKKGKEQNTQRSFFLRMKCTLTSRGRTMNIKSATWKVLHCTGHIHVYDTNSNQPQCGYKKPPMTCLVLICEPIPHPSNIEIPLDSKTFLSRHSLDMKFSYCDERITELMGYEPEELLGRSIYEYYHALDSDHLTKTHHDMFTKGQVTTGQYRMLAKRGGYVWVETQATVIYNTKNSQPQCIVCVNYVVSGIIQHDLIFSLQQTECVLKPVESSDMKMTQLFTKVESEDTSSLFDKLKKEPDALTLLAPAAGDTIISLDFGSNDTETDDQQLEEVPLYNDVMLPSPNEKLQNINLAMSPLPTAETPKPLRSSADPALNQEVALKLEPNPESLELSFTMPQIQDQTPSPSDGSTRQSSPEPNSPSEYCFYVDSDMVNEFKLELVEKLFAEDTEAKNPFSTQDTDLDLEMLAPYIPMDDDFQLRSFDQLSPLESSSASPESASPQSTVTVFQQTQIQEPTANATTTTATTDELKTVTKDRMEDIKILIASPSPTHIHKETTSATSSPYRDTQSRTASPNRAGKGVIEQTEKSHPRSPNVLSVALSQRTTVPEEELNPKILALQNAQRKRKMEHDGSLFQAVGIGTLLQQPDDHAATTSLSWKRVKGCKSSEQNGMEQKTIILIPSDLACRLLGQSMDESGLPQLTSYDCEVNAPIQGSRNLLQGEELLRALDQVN
# Hepatocyte nuclear factor 6 (Homo sapiens), sequence (Q9UBC0 whole entry, looked up, the tested form may be a part): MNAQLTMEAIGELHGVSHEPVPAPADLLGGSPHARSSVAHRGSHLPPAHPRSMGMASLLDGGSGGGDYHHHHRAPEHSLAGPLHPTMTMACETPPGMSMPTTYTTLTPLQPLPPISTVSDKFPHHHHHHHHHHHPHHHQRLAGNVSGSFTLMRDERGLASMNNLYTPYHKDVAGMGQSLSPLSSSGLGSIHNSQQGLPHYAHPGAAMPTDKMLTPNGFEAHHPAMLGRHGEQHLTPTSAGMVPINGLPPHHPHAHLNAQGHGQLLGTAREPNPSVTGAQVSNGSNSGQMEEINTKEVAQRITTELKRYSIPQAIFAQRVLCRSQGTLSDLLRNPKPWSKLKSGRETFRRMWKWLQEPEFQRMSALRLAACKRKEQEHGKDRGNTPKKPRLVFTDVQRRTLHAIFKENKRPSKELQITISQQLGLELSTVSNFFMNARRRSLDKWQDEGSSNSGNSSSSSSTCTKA
structure (smiles),measurement,setting,value
CSc1c(Cl)c(Cl)c(Cl)c(Cl)c1Cl,AC50,[1],26 µM (active)
same,outcome,[2],inactive
same,outcome,[3],inactive
same,outcome,[4],inactive
same,outcome,[5],inactive
same,outcome,[6],inactive
same,outcome,[7],inactive
same,outcome,[8],inactive
same,AC50,[9],185 µM (active)
same,AC50,[10],5.76 µM (active)
same,outcome,[11],inactive
same,AC50,[12],27.9 µM (active)
same,outcome,[13],inactive
same,outcome,[14],inactive
same,outcome,[15],inactive
same,outcome,[16],inactive
same,outcome,[17],inactive
same,AC50,[18],100 µM (active)
same,outcome,[19],inactive
O=C(CC(=O)c1ccccc1)c1ccccc1,AC50,[1],42.5 µM (active)
same,outcome,[2],inactive
same,AC50,[3],100 µM (active)
same,outcome,[4],inactive
same,outcome,[5],inactive
same,outcome,[6],inactive
same,outcome,[7],inactive
same,AC50,[8],171 µM (active)
same,AC50,[9],157 µM (active)
same,outcome,[10],inactive
same,outcome,[11],inactive
same,AC50,[12],95.9 µM (active)
same,outcome,[13],inactive
same,outcome,[14],inactive
same,AC50,[15],33.5 µM (active)
same,AC50,[17],145 µM (active)
same,AC50,[18],136 µM (active)
C=C(CC(=O)O)C(=O)O,outcome,[1],inactive
same,outcome,[2],inactive
same,outcome,[3],inactive
same,outcome,[4],inactive
same,outcome,[5],inactive
same,outcome,[6],inactive
same,outcome,[7],inactive
same,outcome,[8],inactive
same,outcome,[9],inactive
same,outcome,[10],inactive
same,outcome,[11],inactive
same,outcome,[12],inactive
same,outcome,[13],inactive
same,outcome,[14],inactive
same,outcome,[16],inactive
same,outcome,[17],inactive
same,outcome,[18],inactive
Cc1c(Cl)cccc1[N+](=O)[O-],outcome,[1],inactive
same,outcome,[2],inactive
same,outcome,[3],inactive
same,outcome,[4],inactive
same,outcome,[5],inactive
same,outcome,[6],inactive
same,outcome,[7],inactive
same,outcome,[8],inactive
same,outcome,[9],inactive
same,outcome,[10],inactive
same,outcome,[11],inactive
same,outcome,[12],inactive
same,outcome,[13],inactive
same,outcome,[14],inactive
same,outcome,[16],inactive
same,outcome,[17],inactive
same,outcome,[18],inactive
COc1ccc(OC)c(N=Nc2c(O)ccc3ccccc23)c1,outcome,[1],inactive
same,outcome,[2],inactive
same,outcome,[3],inactive
same,outcome,[4],inactive
same,outcome,[5],inactive
same,outcome,[6],inactive
same,outcome,[7],inactive
same,outcome,[8],inactive
same,outcome,[9],inactive
same,outcome,[10],inactive
same,outcome,[11],inactive
same,outcome,[13],inactive
same,outcome,[14],inactive
same,outcome,[15],inactive
same,outcome,[16],inactive
same,outcome,[17],inactive
same,outcome,[18],inactive
same,outcome,[19],inactive
CCCCCCCCc1ccc(S(=O)(=O)O)cc1,AC50,[1],159 µM (active)
same,AC50,[2],155 µM (active)
same,outcome,[3],inactive
same,AC50,[4],157 µM (active)
same,AC50,[5],156 µM (active)
same,outcome,[6],inactive
same,AC50,[7],159 µM (active)
same,AC50,[8],99.5 µM (active)
same,AC50,[9],168 µM (active)
same,AC50,[10],175 µM (active)
same,outcome,[11],inactive
same,outcome,[12],inactive
same,AC50,[13],99.5 µM (active)
same,AC50,[14],155 µM (active)
same,outcome,[15],inactive
same,outcome,[17],inactive
same,AC50,[19],99.5 µM (active)
CCCC[O][Al]([O]CCCC)[O]CCCC,outcome,[1],inactive
same,outcome,[2],inactive
same,outcome,[3],inactive
same,outcome,[4],inactive
same,outcome,[5],inactive
same,outcome,[6],inactive
same,outcome,[7],inactive
same,outcome,[8],inactive
same,outcome,[9],inactive
same,outcome,[10],inactive
same,outcome,[11],inactive
same,outcome,[12],inactive
same,outcome,[13],inactive
same,outcome,[14],inactive
same,outcome,[17],inactive
same,outcome,[18],inactive
same,outcome,[19],inactive
C=CC(C)C#N (stereo not given),outcome,[1],inactive
same,outcome,[2],inactive
same,outcome,[3],inactive
same,outcome,[4],inactive
same,outcome,[5],inactive
same,outcome,[6],inactive
same,outcome,[7],inactive
same,outcome,[8],inactive
same,outcome,[9],inactive
same,outcome,[10],inactive
same,outcome,[11],inactive
same,outcome,[13],inactive
same,outcome,[14],inactive
same,outcome,[15],inactive
same,outcome,[16],inactive
same,outcome,[17],inactive
same,outcome,[18],inactive
same,outcome,[19],inactive
